# Where “and” joins values, the source holds several entries; their conditions need not be identical. Equal values may be shown once. Some compounds were tested as several samples or in several runs, with calls that do not always agree. Calls of active or inactive are those of the source. How the source made its calls: active means hit-call score of the fitted dose curve at least 0.9, where 1 is the maximum; inactive means score below 0.9.
# Test: BSK_hDFCGF_Proliferation: Cell Proliferation Assessment in the BioMAP Diversity Plus: hDFCGF Assay (AID 2283059);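 further: curves fitted for both rise and fall of signal versus DMSO baseline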
# Details: primary human foreskin fibroblasts
# Procedure: BSK_hDFCGF is a cell-based, multiplexed-readout assay that uses foreskin fibroblast, a human skin primary cell, with measurements taken at 24 hours after chemical dosing in a 96-well plate.BSK_hDFCGF_Proliferation is an assay component measured in the BSK_hDFCGF assay. It measures […] related to cell proliferation using Sulforhodamine staining technology.Data from the assay component BSK_hDFCGF_Proliferation was analyzed into 1 assay endpoint. This assay endpoint, BSK_hDFCGF_Proliferation, was analyzed with bidirectional fitting relative to DMSO as the negative control and baseline of activity. Using a type of viability reporter, measures of total protein for gain or loss-of-signal activity can be used to understand the viability at the cellular-level. Furthermore, this assay endpoint can be referred to as a secondary readout, because this assay has produced multiple assay endpoints where this one serves a viability function. To generalize the intended target to other relatable targets, this assay endpoint is annotated to the cell cycle intended target family, where the subfamily is proliferation.
# The levels of cell surface (or secreted, indicated by the prefix "s") biomarker endpoints were measured by ELISA. Overt cytotoxicity to cells in confluent adherent cultures (all systems other than the BT system) was assessed by measuring total protein levels using sulforhodamine B (SRB) staining in parallel cultures at the time of biomarker measurements, indicated as SRB endpoints. For proliferation assays for adherent cell types, individual cell types are cultured at sub-confluence and relative cell numbers quantified by SRB staining at time points optimized for each system (48 h: 3C and CASM3C systems; 72 h: BT and HDF3CGF systems; 96 h: SAg system). SRB was performed by staining cells with 0.1% SRB after fixation with 10% TCA and reading wells at 560 nm.Viability and proliferation of PBMC (T cells) was quantified by Alamar Blue reduction for the SAg and BT systems. For PBMC viability (referred to as PBMC Cytotoxicity within the assay endpoint names), cells were plated (75,000/well in a 96-well plate) and then chemical samples added for 1 h before addition of activators, SEB and TSST-1 (20 ng/mL final concentration each). Cells were incubated for 90 h. Then, Alamar Blue (20 uL/well) (Invitrogen, Cat DAL1100) was added for 6 h, and the plates were read with a fluorescence microplate reader at 546/580 nm (excitation/emission). For PBMC proliferation, cells were plated and activated as above but incubated for only 16 h prior to addition of Alamar Blue. Plates were read after 6 h.
SMILES,outcome,AC50
CCCCC(CC)C(=O)OCCOCCOCCOCCOC(=O)C(CC)CCCC (stereo not given),inactive,–
COC1=CC(=O)C[C@@H](C)[C@]12Oc1c(Cl)c(OC)cc(OC)c1C2=O,inactive,–
CCCCC(CC)C(=O)O (stereo not given),inactive,–
O=C1c2ccc(O)c(O)c2C(=O)c2c(O)ccc(O)c21,inactive,–
O=C(O)C(F)(F)OC(F)(F)C(F)(F)OC(F)(F)C(F)(F)OC(F)(F)C(F)(F)C(F)(F)C(F)(F)F,–,7.93 µM (active) and 8.07 µM (active)
CN(C)CCOC(c1ccccc1)c1ccccc1,inactive,–
CCOC(=O)CN[C@@H](C(=O)N1CC[C@H]1C(=O)NCc1ccc(/C(N)=N/O)cc1)C1CCCCC1,inactive,–
CCCCCc1ccc(O)cc1,–,8.97 µM (active)
Oc1cc2ccccc2cc1O,–,29.7 µM (active)
O=C1OC2(c3ccccc31)c1cc(I)c(O)c(I)c1Oc1c2cc(I)c(O)c1I,–,15.2 µM (active)
N=C(N)c1ccc(OCCCCCOc2ccc(C(=N)N)cc2)cc1,–,12.1 µM (active)
COc1cc(OC)nc(NC(=O)NS(=O)(=O)Nc2ccccc2C(=O)N(C)C)n1,inactive,–
Oc1c(Cl)cc(Cl)cc1Sc1cc(Cl)cc(Cl)c1O,–,1.08 µM (active) and 148 nM (active)
CCCCCCCCCCCC,–,11.6 µM (active) and 11.5 µM (active)
OCC(CO)(CBr)CBr,inactive,–
C=CC(=O)OCCC(F)(F)C(F)(F)C(F)(F)C(F)(F)C(F)(F)C(F)(F)C(F)(F)C(F)(F)F,inactive,30 µM (active)
O=C(NO)c1ccccc1,–,3.81 µM (active)
C[C@]12CC[C@@H]3c4ccc(O)cc4CC[C@H]3[C@@H]1C[C@@H](O)[C@@H]2O,inactive,–
O=C(O)CCC(F)(F)C(F)(F)C(F)(F)C(F)(F)C(F)(F)C(F)(F)F,inactive,–
NC(=NCCCCCCN=C(N)/N=C(\N)Nc1ccc(Cl)cc1)/N=C(\N)Nc1ccc(Cl)cc1,–,1.44 µM (active)

SMILES,outcome,AC50
CCCCc1oc2ccccc2c1C(=O)c1cc(I)c(OCCN(CC)CC)c(I)c1,–,3.97 µM (active)
Clc1ccc(Nc2nnc(Cc3ccncc3)c3ccccc23)cc1,inactive,–
O=C(O)CCC(F)(F)C(F)(F)C(F)(F)C(F)(F)C(F)(F)F,inactive,–
C=COC(=O)C(C)(C)CCCCCC,–,31.7 µM (active)
CCCCC=O,inactive,–
C=CC(C)(CCC=C(C)C)OC(C)=O (stereo not given),–,24.7 µM (active)
COCN(COC)c1nc(N(COC)COC)nc(N(COC)COC)n1,inactive,–
CC(C)(C)c1ccc(O)c(O)c1,–,7.12 µM (active)
CN(Cc1cnc2nc(N)nc(N)c2n1)c1ccc(C(=O)N[C@@H](CCC(=O)O)C(=O)O)cc1,inactive,–
CCCCCCCCCCCCOS(=O)(=O)O,–,16 µM (active)
CS(=O)(=O)c1ccc([C@@H](CC2CCCC2)C(=O)Nc2cnccn2)cc1Cl,–,20 µM (active)
C=CC(=C)CC/C=C(\C)CCC=C(C)C,–,6.49 µM (active)
O=P(O)(O)CCC(F)(F)C(F)(F)C(F)(F)C(F)(F)C(F)(F)C(F)(F)C(F)(F)C(F)(F)F,–,39.9 µM (active) and 49.4 µM (active)
CCCCCCCCCCCCCCCCCC[N+](C)(C)Cc1ccccc1,–,0.0156 µM (active)
O=C(NCc1ncc(C(F)(F)F)cc1Cl)c1c(Cl)cccc1Cl,inactive,–
O=P(O)(O)CCC(F)(F)C(F)(F)C(F)(F)C(F)(F)C(F)(F)C(F)(F)F,–,15.8 µM (active) and 19.1 µM (active)
CCC(C)c1ccccc1O (stereo not given),inactive,–
O=C(c1ccccc1)c1ccccc1,inactive,–
Cc1ccc(C(=O)c2ccccc2)cc1,–,32.4 µM (active)

# — PubChem BioAssay (EPA / NIEHS)
